Measurements taken from PubChem BioAssay AID1259336 (Sattelle Laboratory, UCL Respiratory, Division of Medicine, …, 2017).
Calls of active or inactive are those of the source. Cut-off read from the data, not from the text of the source: active = log2 fold change growth below about -1.8; inactive = the rest.

Test: C. elegans growth inhibition, whole organism, log2 fold change (AID 1259336);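 note: growth scored by imaging after five days at 20 °C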
Settings: anthelmintic screen, stronger effect = lower value

log2 fold change growth, inactive:
COc1ccc(-c2cnc3cnc(-c4cccc(OC(C)C)c4)cn23)cc1 -0.137, FC(F)(F)c1nnc2ccc(Cl)nn12 -0.128, OC[C@H]1O[C@@H](n2c3ccc(Cl)cc3c3c(-c4cc5ccccc5o4)ncnc32)C(O)[C@H]1O (some centres undefined) -0.877, Cc1nnc(NCc2cccc(Cl)c2)c2ccccc12 0.138, O=C(Nc1nnc(-c2ccc(Cl)cc2)o1)c1cccc(C(F)(F)F)c1 -1.36, O=C(Nc1ccc(N2CCNCC2)cc1)c1ccn2ncc(-c3cccc(Cl)c3)c2n1 -0.0705, CC[C@H](Sc1nc2ccccc2o1)C(=O)Nc1nccs1 -0.397, COc1cccc(-n2nnnc2S(C)(=O)=O)c1 0.157, COc1cc(NC(=O)Cc2nn(C)c(=O)c3ccccc23)ccc1Cl 0.419, COc1cccc(CC(=O)N2CCC(n3c(C)nc4ccc(F)cc43)CC2)c1 0.116, O=C(Nc1ccc(N2CCNCC2)nc1)c1oc(-c2ccccc2)nc1C(F)(F)F -0.164, NCCC(O)C(=O)N[C@@H]1C[C@H](N)[C@@H](OC2O[C@H](CN)[C@@H](O)[C@H](O)[C@H]2O)[C@H](O)C1OC1O[C@H](CO)[C@@H](O)[C@H](N)[C@H]1O (some centres undefined) 0.334, COc1ccc(Cn2cnc3c(-c4ccco4)nc(Cl)nc32)cc1 -0.325, OCCc1ccc(Nc2nccc(-c3nnc4ccccn34)n2)cc1 -0.0214
